Our source for the binding signal values is publication PMC7862700, “An all-to-all approach to the identification of sequence-specific readers for epigenetic DNA modifications on cytosine”.

ETV6, sequence (P41212 whole entry): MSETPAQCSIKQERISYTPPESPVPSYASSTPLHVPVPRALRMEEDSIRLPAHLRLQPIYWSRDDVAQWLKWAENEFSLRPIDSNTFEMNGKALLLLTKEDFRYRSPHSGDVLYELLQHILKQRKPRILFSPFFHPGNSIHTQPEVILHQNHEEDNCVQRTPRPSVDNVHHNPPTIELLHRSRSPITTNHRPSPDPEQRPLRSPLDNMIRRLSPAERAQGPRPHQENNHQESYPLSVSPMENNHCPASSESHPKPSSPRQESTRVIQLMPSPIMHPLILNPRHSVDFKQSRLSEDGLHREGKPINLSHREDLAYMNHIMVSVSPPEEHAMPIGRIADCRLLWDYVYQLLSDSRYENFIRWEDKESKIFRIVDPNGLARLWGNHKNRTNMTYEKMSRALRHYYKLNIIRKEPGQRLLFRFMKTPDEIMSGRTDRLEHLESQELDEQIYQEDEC

In one assay the target is T1, ELF5 (Homo sapiens, UniProt Q9UKW6-2 1-255).
T1 sequence: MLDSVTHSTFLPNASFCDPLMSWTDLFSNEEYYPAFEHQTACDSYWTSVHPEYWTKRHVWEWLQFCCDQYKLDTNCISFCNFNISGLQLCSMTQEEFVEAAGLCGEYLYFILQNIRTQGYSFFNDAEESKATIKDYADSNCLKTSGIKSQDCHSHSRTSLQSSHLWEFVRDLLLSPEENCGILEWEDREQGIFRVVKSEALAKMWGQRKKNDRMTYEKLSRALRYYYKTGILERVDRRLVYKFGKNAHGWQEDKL
Description: DAPPL (digital affinity profiling via proximity ligation, sequencing); 10 mM Tris-HCl pH 7.5, 50 mM NaCl, 1 mM DTT, 4% glycerol, room temperature, 30 min; GST-TFs on glutathione beads, 16-mer random dsDNA library, 0.1% formaldehyde crosslink after washing; high values mean tight binding. The following applies: protein: recombinant; tags: N-terminal GST; dsDNA, one strand shown. Put shortly: (§1)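 Human transcription factors fused to GST were expressed in yeast, captured on glutathione beads, given DNA barcodes and pooled with a GST-only negative control. Pools were incubated with 200 nmole of a 16-mer random double-stranded DNA library in Tris/NaCl/DTT/glycerol buffer at room temperature for 30 min. They were then washed, crosslinked with 0.1% formaldehyde, proximity-ligated (BsaI/T4 ligase, 1 h, 37 °C), PCR-amplified and sequenced on an Illumina NextSeq500. Binding signal is each 6-mer's read frequency for a factor divided by its frequency for the GST control.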
Take AATCAC: the binding signal is 1.09 fold enrichment (6-mer frequency, TF over GST control).

With CCGTTT, the binding signal is 1.51 fold enrichment (6-mer frequency, TF over GST control).

On to CCTGCT, for which the binding signal was 1.84 fold enrichment (6-mer frequency, TF over GST control).

On to TAGCAC, for which the binding signal was 1.09 fold enrichment (6-mer frequency, TF over GST control).

With ACAGCT, the binding signal was 1.12 fold enrichment (6-mer frequency, TF over GST control).

As to ACGCTA, the binding signal was 1.12 fold enrichment (6-mer frequency, TF over GST control).

With TGCCTC, the binding signal is 1.4 fold enrichment (6-mer frequency, TF over GST control).

As to TCCCAT, the binding signal was 1.44 fold enrichment (6-mer frequency, TF over GST control).

TTCGGT: the binding signal is 1.06 fold enrichment (6-mer frequency, TF over GST control).

On to AAGTAA, for which the binding signal is 1.42 fold enrichment (6-mer frequency, TF over GST control).

Turning to TGTCTT, the binding signal was 1.39 fold enrichment (6-mer frequency, TF over GST control).

Take CTCGTC: the binding signal was 1.32 fold enrichment (6-mer frequency, TF over GST control).

Turning to GACTCT, the binding signal was 1.22 fold enrichment (6-mer frequency, TF over GST control).

Turning to CAATTT, the binding signal is 1.29 fold enrichment (6-mer frequency, TF over GST control).

Consider AACTGC, for which the binding signal was 1.36 fold enrichment (6-mer frequency, TF over GST control).

For the sequence TGCTTT, the binding signal was 1.15 fold enrichment (6-mer frequency, TF over GST control).

Regarding CGTATT, the binding signal is 1.14 fold enrichment (6-mer frequency, TF over GST control).

For CTTGGT, the binding signal is 1.37 fold enrichment (6-mer frequency, TF over GST control).

With CCCTTA, the binding signal is 1.2 fold enrichment (6-mer frequency, TF over GST control).

For the sequence AACTAG, the binding signal is 1.13 fold enrichment (6-mer frequency, TF over GST control).

With TATATT, the binding signal is 1.35 fold enrichment (6-mer frequency, TF over GST control).

Consider AGGTCT, for which the binding signal is 1.16 fold enrichment (6-mer frequency, TF over GST control).

Turning to TAATTC, the binding signal is 1.41 fold enrichment (6-mer frequency, TF over GST control).

Consider ATCCGC, for which the binding signal was 2.26 fold enrichment (6-mer frequency, TF over GST control).

In the case of CCTATC, the binding signal is 1.12 fold enrichment (6-mer frequency, TF over GST control).

In the case of GTTTCT, the binding signal is 1.31 fold enrichment (6-mer frequency, TF over GST control).

Consider TCCAAC, for which the binding signal is 1.12 fold enrichment (6-mer frequency, TF over GST control).

Turning to TCCGTA, the binding signal was 2.03 fold enrichment (6-mer frequency, TF over GST control).

As for CCTTGA, the binding signal is 1.37 fold enrichment (6-mer frequency, TF over GST control).

As for TCCTGC, the binding signal is 2.12 fold enrichment (6-mer frequency, TF over GST control).

As to TTACTC, the binding signal is 1.21 fold enrichment (6-mer frequency, TF over GST control).

For TTTGCC, the binding signal was 1.2 fold enrichment (6-mer frequency, TF over GST control).

TACAGA: the binding signal was 1.11 fold enrichment (6-mer frequency, TF over GST control).

As for TGTTTT, the binding signal was 1.48 fold enrichment (6-mer frequency, TF over GST control).

As to AAGTAT, the binding signal is 1.56 fold enrichment (6-mer frequency, TF over GST control).

Consider ACTTTC, for which the binding signal was 1.74 fold enrichment (6-mer frequency, TF over GST control).

Take TATACA: the binding signal was 1.29 fold enrichment (6-mer frequency, TF over GST control).

Turning to ATTTAA, the binding signal was 1.1 fold enrichment (6-mer frequency, TF over GST control).

In the case of CACGAT, the binding signal is 1.17 fold enrichment (6-mer frequency, TF over GST control).

As to AACAAT, the binding signal is 1.36 fold enrichment (6-mer frequency, TF over GST control).

The target of another assay is T2, ETV3 (Homo sapiens, UniProt P41162-2 1-143).
T2 sequence: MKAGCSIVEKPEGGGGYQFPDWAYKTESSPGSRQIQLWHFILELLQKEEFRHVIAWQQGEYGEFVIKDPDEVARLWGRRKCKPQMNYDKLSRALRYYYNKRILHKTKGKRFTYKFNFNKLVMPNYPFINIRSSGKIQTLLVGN
The description is as above. The following applies: protein: recombinant; tags: N-terminal GST; dsDNA, one strand shown. Put shortly:
as §1
AATCAC: the binding signal is 1.07 fold enrichment (6-mer frequency, TF over GST control).

For the sequence CCGTTT, the binding signal was 1.52 fold enrichment (6-mer frequency, TF over GST control).

For the sequence CCTGCT, the binding signal was 1.67 fold enrichment (6-mer frequency, TF over GST control).

Consider TAGCAC, for which the binding signal is 1.1 fold enrichment (6-mer frequency, TF over GST control).

As to ACAGCT, the binding signal was 1.14 fold enrichment (6-mer frequency, TF over GST control).

Take ACGCTA: the binding signal is 1.21 fold enrichment (6-mer frequency, TF over GST control).

TGCCTC: the binding signal is 1.39 fold enrichment (6-mer frequency, TF over GST control).

With TCCCAT, the binding signal is 1.32 fold enrichment (6-mer frequency, TF over GST control).

Take TTCGGT: the binding signal was 1.07 fold enrichment (6-mer frequency, TF over GST control).

On to AAGTAA, for which the binding signal was 1.28 fold enrichment (6-mer frequency, TF over GST control).

With TGTCTT, the binding signal was 1.38 fold enrichment (6-mer frequency, TF over GST control).

CTCGTC: the binding signal is 1.34 fold enrichment (6-mer frequency, TF over GST control).

As for GACTCT, the binding signal is 1.22 fold enrichment (6-mer frequency, TF over GST control).

Regarding CAATTT, the binding signal is 1.43 fold enrichment (6-mer frequency, TF over GST control).

As to AACTGC, the binding signal is 1.39 fold enrichment (6-mer frequency, TF over GST control).

TGCTTT: the binding signal is 1.14 fold enrichment (6-mer frequency, TF over GST control).

CGTATT: the binding signal is 1.16 fold enrichment (6-mer frequency, TF over GST control).

For the sequence CTTGGT, the binding signal was 1.34 fold enrichment (6-mer frequency, TF over GST control).

CCCTTA: the binding signal was 1.39 fold enrichment (6-mer frequency, TF over GST control).

With AACTAG, the binding signal was 1.14 fold enrichment (6-mer frequency, TF over GST control).

Take TATATT: the binding signal is 1.44 fold enrichment (6-mer frequency, TF over GST control).

Consider AGGTCT, for which the binding signal was 1.11 fold enrichment (6-mer frequency, TF over GST control).

TAATTC: the binding signal was 1.51 fold enrichment (6-mer frequency, TF over GST control).

Turning to ATCCGC, the binding signal was 1.92 fold enrichment (6-mer frequency, TF over GST control).

Regarding CCTATC, the binding signal was 1.2 fold enrichment (6-mer frequency, TF over GST control).

With GTTTCT, the binding signal is 1.24 fold enrichment (6-mer frequency, TF over GST control).

In the case of TCCAAC, the binding signal was 1.2 fold enrichment (6-mer frequency, TF over GST control).

Consider TCCGTA, for which the binding signal is 1.71 fold enrichment (6-mer frequency, TF over GST control).

For CCTTGA, the binding signal was 1.19 fold enrichment (6-mer frequency, TF over GST control).

As for TCCTGC, the binding signal was 1.73 fold enrichment (6-mer frequency, TF over GST control).

TTACTC: the binding signal was 1.29 fold enrichment (6-mer frequency, TF over GST control).

As to TTTGCC, the binding signal is 1.32 fold enrichment (6-mer frequency, TF over GST control).

TACAGA: the binding signal was 1.1 fold enrichment (6-mer frequency, TF over GST control).

Regarding TGTTTT, the binding signal is 1.46 fold enrichment (6-mer frequency, TF over GST control).

On to AAGTAT, for which the binding signal is 1.46 fold enrichment (6-mer frequency, TF over GST control).

Turning to ACTTTC, the binding signal is 1.63 fold enrichment (6-mer frequency, TF over GST control).

For the sequence TATACA, the binding signal is 1.31 fold enrichment (6-mer frequency, TF over GST control).

As for ATTTAA, the binding signal is 1.13 fold enrichment (6-mer frequency, TF over GST control).

With CACGAT, the binding signal was 1.29 fold enrichment (6-mer frequency, TF over GST control).

Regarding AACAAT, the binding signal is 1.32 fold enrichment (6-mer frequency, TF over GST control).

Another assay addresses ETV6 (Homo sapiens, UniProt P41212 1-452). The description is as above. The settings on record: protein: recombinant; tags: N-terminal GST; dsDNA, one strand shown. Put shortly: as §1
On to AATCAC, for which the binding signal was 1.09 fold enrichment (6-mer frequency, TF over GST control).

For CCGTTT, the binding signal is 1.53 fold enrichment (6-mer frequency, TF over GST control).

Take CCTGCT: the binding signal was 1.68 fold enrichment (6-mer frequency, TF over GST control).

For TAGCAC, the binding signal is 1.02 fold enrichment (6-mer frequency, TF over GST control).

In the case of ACAGCT, the binding signal was 1.08 fold enrichment (6-mer frequency, TF over GST control).

As to ACGCTA, the binding signal is 1.08 fold enrichment (6-mer frequency, TF over GST control).

On to TGCCTC, for which the binding signal is 1.36 fold enrichment (6-mer frequency, TF over GST control).

Consider TCCCAT, for which the binding signal is 1.37 fold enrichment (6-mer frequency, TF over GST control).

As for TTCGGT, the binding signal was 1.22 fold enrichment (6-mer frequency, TF over GST control).

AAGTAA: the binding signal was 1.45 fold enrichment (6-mer frequency, TF over GST control).

Take TGTCTT: the binding signal was 1.16 fold enrichment (6-mer frequency, TF over GST control).

Turning to CTCGTC, the binding signal was 1.46 fold enrichment (6-mer frequency, TF over GST control).

Consider GACTCT, for which the binding signal was 1.16 fold enrichment (6-mer frequency, TF over GST control).

Consider CAATTT, for which the binding signal is 1.32 fold enrichment (6-mer frequency, TF over GST control).

As to AACTGC, the binding signal was 1.3 fold enrichment (6-mer frequency, TF over GST control).

Turning to TGCTTT, the binding signal is 1.1 fold enrichment (6-mer frequency, TF over GST control).

As for CGTATT, the binding signal is 1.22 fold enrichment (6-mer frequency, TF over GST control).

For CTTGGT, the binding signal was 1.44 fold enrichment (6-mer frequency, TF over GST control).

As for CCCTTA, the binding signal was 1.24 fold enrichment (6-mer frequency, TF over GST control).

For the sequence AACTAG, the binding signal is 1.15 fold enrichment (6-mer frequency, TF over GST control).

TATATT: the binding signal is 1.37 fold enrichment (6-mer frequency, TF over GST control).

Turning to AGGTCT, the binding signal is 1.07 fold enrichment (6-mer frequency, TF over GST control).

On to TAATTC, for which the binding signal is 1.53 fold enrichment (6-mer frequency, TF over GST control).

For the sequence ATCCGC, the binding signal is 1.66 fold enrichment (6-mer frequency, TF over GST control).

Consider CCTATC, for which the binding signal is 1.12 fold enrichment (6-mer frequency, TF over GST control).

For the sequence GTTTCT, the binding signal is 1.28 fold enrichment (6-mer frequency, TF over GST control).

For TCCAAC, the binding signal was 1.14 fold enrichment (6-mer frequency, TF over GST control).

As for TCCGTA, the binding signal was 1.54 fold enrichment (6-mer frequency, TF over GST control).

On to CCTTGA, for which the binding signal is 1.23 fold enrichment (6-mer frequency, TF over GST control).

For the sequence TCCTGC, the binding signal was 1.77 fold enrichment (6-mer frequency, TF over GST control).

On to TTACTC, for which the binding signal is 1.27 fold enrichment (6-mer frequency, TF over GST control).

In the case of TTTGCC, the binding signal was 1.11 fold enrichment (6-mer frequency, TF over GST control).

As for TACAGA, the binding signal is 1.1 fold enrichment (6-mer frequency, TF over GST control).

For the sequence TGTTTT, the binding signal was 1.39 fold enrichment (6-mer frequency, TF over GST control).

Consider AAGTAT, for which the binding signal is 1.58 fold enrichment (6-mer frequency, TF over GST control).

Turning to ACTTTC, the binding signal is 1.57 fold enrichment (6-mer frequency, TF over GST control).

For TATACA, the binding signal is 1.25 fold enrichment (6-mer frequency, TF over GST control).

Consider ATTTAA, for which the binding signal was 1.21 fold enrichment (6-mer frequency, TF over GST control).

For the sequence CACGAT, the binding signal was 1.27 fold enrichment (6-mer frequency, TF over GST control).

As to AACAAT, the binding signal is 1.31 fold enrichment (6-mer frequency, TF over GST control).
